PubChem BioAssay (EPA / NIEHS)
Several values for one entry are separate records, joined by “and”; a condition that tells them apart may be missing. Equal entries are not always repeated. Records with an inconclusive call do not appear. The source holds several records for some structures; these can differ, active in one and inactive in another. Activity calls are given as the source filed them. How the source made its calls, unless noted: active means hit-call score of the fitted dose curve at least 0.9, where 1 is the maximum; inactive means score below 0.9.

Experiments:
DIO2 (gene 1734) = experiment: CCTE_GLTED_hDIO2: CCTE's human Deiodinase 2 (DIO2) Inhibition Assay, Great Lakes Toxicology and Ecology Division (GLTED) Lab (AID 2284050; active means hit-call score of the fitted dose curve at least 0.9, where 1 is the maximum)
Method in brief: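 Cell-free human DIO2 enzyme was incubated with test chemical for 3 h; iodide liberated from substrate was then quantified by the Sandell-Kolthoff reaction (absorbance), run in triplicate. Loss of signal versus DMSO baseline indicated inhibition.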

DIO3 (gene 1735) = experiment: CCTE_GLTED_hDIO3: CCTE's human Deiodinase 3 (DIO3) Inhibition Assay, Great Lakes Toxicology and Ecology Division (GLTED) Lab (AID 2284055; active means hit-call score of the fitted dose curve at least 0.9, where 1 is the maximum;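 further: potency is for inhibition seen as loss of released iodide signal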)
Method in brief: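 Cell-free assay with human DIO3 enzyme produced by adenovirus expression; enzyme incubated with test chemical for 3 hours. Liberated iodide then measured by Sandell-Kolthoff absorbance; loss of signal versus DMSO baseline indicates inhibition, run in triplicate.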

[1] = CCTE_Shafer_MEA_acute_AB: CCTE's Alamar Blue Assay for Cytotoxicity in the Neural Acute Assay, Shafer Lab (AID 2284069; active means hit-call score of the fitted dose curve at least 0.9, where 1 is the maximum;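 further: active compounds lower the viability signal compared with DMSO wells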)
Method in brief: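 Metabolic activity in chemically exposed rat cortical neurons (MEA cultures, day 13/15 post-plating) measured via CellTiter Blue resazurin reduction, 544/590 nm fluorescence; fitted relative to DMSO, with signal loss indicating reduced viability.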

[2] = CCTE_Shafer_MEA_acute_LDH: CCTE's Lactate Dehydrogenase Assay for Cytotoxicity in the Neural Acute Assay, Shafer Lab (AID 2284086; active means hit-call score of the fitted dose curve at least 0.9, where 1 is the maximum;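 further: active means LDH release rises above DMSO vehicle level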)
Method in brief: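 Primary rat cortical neurons on 48-well MEA plates, treated on day 13 or 15 post-plating. After the 40-min recording with compound, medium LDH release was read by absorbance at 490 nm. Gain of signal was fitted against DMSO negative control.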

[3] = CCTE_Shafer_MEA_dev_burst_rate: CCTE's Neural Network Formation Assay for Burst Rate, Shafer Lab (AID 2284042);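 on AC50: potency for loss of burst rate below DMSO control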
Method in brief: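 Cells plated, treated day 0; recorded DIV 5, 7, 9, 12; fed and re-treated DIV 5, 9. Endpoint: bursts per recording time, active-electrode well mean, trapezoidal AUC, fitted in decreasing direction against DMSO baseline.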

[4] = CCTE_Shafer_MEA_dev_bursting_electrodes_number: CCTE's Neural Network Formation Assay for Number of Bursting Electrodes, Shafer Lab (AID 2284043; active means hit-call score of the fitted dose curve at least 0.9, where 1 is the maximum;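 on AC50: potency is for loss of bursting electrodes relative to DMSO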)
Method in brief: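 Read-out is the per-well number of electrodes bursting at least once every 2 minutes, recorded on days 5, 7, 9 and 12 and collapsed by trapezoidal area under the curve. Cultures were primary rat cortical neurons on MEA plates, treated continuously from plating.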

[5] = CCTE_Shafer_MEA_dev_per_burst_interspike_interval: CCTE's Neural Network Formation Assay for Burst Interspike Interval, Shafer Lab (AID 2284044);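 on AC50: potency for a decrease of within-burst interspike interval below DMSO level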
Method in brief: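 Readout is the average time between spikes inside single-electrode bursts, taken as a well mean across bursting electrodes. Cortical neurons from rat developed networks on MEA plates under continuous 12-day exposure; recordings on days 5, 7, 9 and 12 were integrated by trapezoidal AUC.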

[6] = CCTE_Shafer_MEA_dev_burst_duration_mean: CCTE's Neural Network Formation Assay for Mean Burst Duration, Shafer Lab (AID 2284045)
Method in brief: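 Read-out: average first-to-last-spike interval within single-electrode bursts, averaged over bursting electrodes per well, then summarised as area under the curve across days 5, 7, 9 and 12. Developing rat cortical networks were exposed from day 0.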

[7] = CCTE_Shafer_MEA_dev_interburst_interval_mean: CCTE's Neural Network Formation Assay for Mean Interburst Interval, Shafer Lab (AID 2284046);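 further: well-mean interburst interval of bursting electrodes as AUC over four recording days; curve fitted for decrease in interburst interval relative to DMSO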
Method in brief: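 Developing rat cortical networks on 48-well MEAs receive compound from the day of plating. Burst intervals from each active electrode are averaged per well, and AUC over the recording days is fitted in the negative direction against DMSO.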

[8] = CCTE_Shafer_MEA_dev_inter_network_spike_interval_mean: CCTE's Neural Network Formation Assay for Mean Inter-network Spike Interval, Shafer Lab (AID 2284047)
Method in brief: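 Rat cortical cultures, 1.5 x 10^5 cells/well on 48-well MEA plates; continuous exposure days 0–12, medium and compound refreshed DIV 5, 9. Mean time between consecutive network-spike peaks; AUC across DIV 5/7/9/12; DMSO baseline, negative fitting direction.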

[9] = CCTE_Shafer_MEA_dev_network_spike_number: CCTE's Neural Network Formation Assay for Number of Network Spikes, Shafer Lab (AID 2284048)
Method in brief: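 Developing networks of primary rat cortical neurons are treated over 12 days starting at plating, with media and compound fully replaced on DIV 5 and 9. Network spike counts from four recording days are integrated as trapezoidal AUC.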

[10] = CCTE_Shafer_MEA_dev_network_spike_peak: CCTE's Neural Network Formation Assay for Mean Number of Electrodes in Network Spike, Shafer Lab (AID 2284049);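 on AC50: fitted for loss of signal meaning fewer electrodes in network spikes than DMSO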
Method in brief: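 Rat cortical primary culture, 1.5 x 10^5 cells/well, 48-well MEA (16 electrodes/well). Dosing day 0 through DIV 12, full media/compound exchange DIV 5, 9. AxIS adaptive spike detection; AUC over days 5/7/9/12; loss-of-signal vs DMSO.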

[11] = CCTE_Shafer_MEA_dev_spike_duration_mean: CCTE's Neural Network Formation Assay for Mean Spike Duration, Shafer Lab (AID 2284051);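 further: mean network spike duration pooled as area under curve over DIV 5 to 12 recordings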;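 on AC50: potency for a decrease in mean network spike duration versus DMSO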
Method in brief: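 Readout is the average length of network spikes, clustered firing across electrodes, summed over DIV 5, 7, 9 and 12 as area under the curve. Neurons from rat cortex developed networks on MEA plates under continuous 12-day exposure.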

[12] = CCTE_Shafer_MEA_dev_network_spike_duration_std: CCTE's Neural Network Formation Assay for Standard Deviation of Network Spike Duration, Shafer Lab (AID 2284052);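 further: area under curve of spike duration SD across recording days 5 to 12; hits are decreases in network spike duration SD versus DMSO vehicle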
Method in brief: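 Read-out is the trapezoidal area-under-the-curve across recordings made on days 5, 7, 9 and 12, fitted in the negative direction against DMSO baseline. Neurons were primary rat cortical cells treated from day 0, with treatment renewed at each feed.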

[13] = UKN5_HCS_SBAD2_cell_viability: Viability Assessment in the University of Konstanz (UKN) Leist Lab Neurite Outgrowth Assay in human iPSC-derived immature Dorsal Root Ganglia Neurons (UKN5) (AID 2284056)
Method in brief: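 iPSC-derived immature peripheral neurons (SBAD2) seeded on Matrigel with CHIR99021, SU5402 and DAPT, dosed 1 h later for 24 h. Viability from Hoechst H-33342 and calcein-AM live staining, high-content imaging; bidirectional fit versus DMSO.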

[14] = CCTE_Shafer_MEA_dev_LDH: CCTE's Lactate Dehydrogenase Assay for Cytotoxicity in the Neural Network Formation Assay, Shafer Lab (AID 2284068; active means hit-call score of the fitted dose curve at least 0.9, where 1 is the maximum;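 further: exposure for twelve days from plating with re-dosing on DIV 5 and 9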)
Method in brief: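 Cytotoxicity companion to network-formation recordings: rat cortical neurons received compound over 12 days of development, re-dosed at DIV 5 and 9 feeds. Viability was inferred from LDH enzyme activity relative to DMSO.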

[15] = UKN5_HCS_SBAD2_neurite_outgrowth: University of Konstanz (UKN) Leist Lab Neurite Outgrowth Assay in human iPSC-derived immature Dorsal Root Ganglia Neurons (UKN5) (AID 2284070); conditions: actives raise or lower the signal
Method in brief: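 Human iPSC-derived immature DRG neurons (SBAD2) on Matrigel with CHIR99021 (1.5 uM), SU5402 (5 uM), DAPT (5 uM); compounds added 1 h post-seeding for 24 h. Calcein-AM neurite area imaged; bidirectional fit vs DMSO.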

[16] = CCTE_Shafer_MEA_dev_AB: CCTE's Alamar Blue Assay for Cytotoxicity in the Neural Network Formation Assay, Shafer Lab (AID 2284083; active means hit-call score of the fitted dose curve at least 0.9, where 1 is the maximum;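 further: twelve days of exposure from plating with re-dosing on DIV 5 and 9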)
Method in brief: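 Fluorescent resazurin reduction serves as the viability read-out, with DMSO as negative control and baseline. Cells were primary rat cortical neurons grown on MEA plates and dosed from day 0 to day 12, treatment renewed on DIV 5 and 9.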

[17] = CCTE_Shafer_MEA_dev_mutual_information_norm: CCTE's Neural Network Formation Assay for Mutual Information Normalization, Shafer Lab (AID 2284091);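 on AC50: mutual information between electrodes summarised as area under curve across four recording days; potency is for a decrease in mutual information relative to DMSO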
Method in brief: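 Developing rat cortical networks on 16-electrode MEA wells are treated throughout formation (DIV 0–12). Shared electrode information is recorded four times, converted to area-under-curve, and fitted for decreases against DMSO vehicle.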

[18] = CCTE_Shafer_MEA_dev_correlation_coefficient_mean: CCTE's Neural Network Formation Assay for Mean Correlation Coefficient, Shafer Lab (AID 2284093);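 on AC50: well mean pairwise spike train correlation integrated as AUC over recording days 5 to 12; potency fitted for loss of correlation relative to DMSO vehicle wells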
Method in brief: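 Read-out: well-mean correlation coefficient of spike trains between electrode pairs, collapsed over four recording days as trapezoidal area-under-the-curve. Developing rat cortical neuron networks grown on MEAs received test chemical continuously from plating.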

Measured: AC50

CCCCCOC(=O)COc1cc(N2C(=O)C3=C(CCCC3)C2=O)c(F)cc1Cl
active: DIO2 (gene 1734) 59.5 µM | DIO3 (gene 1735) 100 µM

O=C(c1ccc(O)cc1O)c1ccc(O)cc1O
inactive: [1] | [2]

COC(=O)c1ccccc1C(=O)O
inactive: [1]

CC(C)(C)[C@@H](O)[C@@H](Cc1ccc(Cl)cc1)n1cncn1
inactive: [1] | [2]

O=C(c1ccccc1)C1CCCCC1
inactive: [1] | [2]

S=C(S)NCCNC(=S)S.[Mn+2].[S-]C([S-])=NCCN=C([S-])[S-].[Zn+2]
inactive: [3] | [4] | [5] | [6] | [7] | [8] | [9] | [10] | [11] | [12] | [13] | [14] | [16] | [17] | [18]
active: [4] 7.52 µM | [10] 7.52 µM | DIO2 (gene 1734) 50 µM | [11] 2.42 µM | DIO3 (gene 1735) 43.6 µM | [15] 15 µM

CC1(C)C(C=C(Cl)Cl)C1C(=O)OCc1cccc(Oc2ccccc2)c1 (stereo unspecified)
active: [3] 27.7 µM | [4] 24.4 µM and 10.1 µM | [5] 25.5 µM | [7] 25.4 µM and 10.1 µM | [10] 23.2 µM and 9.11 µM | [11] 21.3 µM and 10.1 µM | [14] 22.6 µM and 9.58 µM | [16] 26.4 µM and 14.7 µM | [17] 15 µM and 5.01 µM | [18] 15 µM and 5.33 µM
inactive: [3] | [5] | [6] | [8] | [9] | [12] | [2]

N#CSCSc1nc2ccccc2s1
inactive: [1] | [2]

CCN(CC)C(=O)c1cccc(C)c1
inactive: [3] | [4] | [5] | [6] | [7] | [8] | [9] | [10] | [11] | [12] | [17] | [18]
